The results in this text go back to PubChem BioAssay (NCI).

Compounds without any hit were thinned out: in the full panel of roughly 79,000, 15% have a hit. A number with no mark means an inactive call. Active and inactive are the calls of the source. Rule as the data show it: active = growth inhibition above about 70%; inactive = the rest.

This experiment in a line: NCI Yeast Anticancer Drug Screen. Data for the rad52 strain (AID 147).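 Also: 0% = growth of vehicle-treated control cultures.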 Particulars: S. cerevisiae rad52 mutant growth inhibition; at 33.0 µM; stronger effect = higher value. The procedure, abridged:
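Screen used a yeast mutant impaired in DNA repair. After compound exposure, growth was measured. Values reflect inhibition compared with vehicle-treated cells.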
With `CN(C)CC(CN(C)C)C(=O)/C=C/c1ccc(Cl)cc1Cl`, the growth inhibition is 98% (active).
Turning to `c1ccc2c(c1)ccn2CCc1c[nH]c2ccccc12`, the growth inhibition is 31%.
The result for `Cc1ccccc1NC(=O)c1c(C)oc2c1C(=O)c1ccccc1C2=O` reads 17%; that for `CC(C)OC(=O)NNc1c(Cl)cc(Cl)cc1Cl`, 6%; that for `COc1ccc2nc3cccc([N+](=O)[O-])c3c(NCCNCCO)c2c1`, 96% (active).
In the case of `COc1ccc2c(c1)CCCC(Br)C2=O` (configuration not stated) it was 64%.
The result for `CCC(OC(C)=O)C1CC(C(C)C)CCC1C` (configuration not stated) reads -73%; that for `O=S(=O)(c1cccc(C(F)(F)F)c1)N1c2ccccc2-n2cccc2C1c1cccnc1` (configuration not stated), 95% (active); that for `c1ccc(-c2cc(C3CO3)c3ccccc3n2)cc1` (configuration not stated), 70% (active).
Regarding `COc1ccc(/C=C2\SC(=S)N(/C=C3\C(=O)N(c4ccccc4)N=C3C)C2=O)cc1OC`, the growth inhibition is 64%.
For `CC1=CC(=C(c2ccc(N)c(C)c2)c2ccc(N)c(C)c2)C=CC1=N`, the growth inhibition was 64%.
The result for `CC1C(c2ccccc2)SC(=N)N1C` (configuration not stated) reads -1%.
The result for `CC(/C=C/c1ccc([N+](=O)[O-])o1)=N/N1CC(CN2CCOCC2)OC1=O` (configuration not stated) reads 94% (active); that for `C=CC(C)(C)N1C(=O)C(C(C)=O)=C(O)C1Cc1c[nH]c2ccccc12` (configuration not stated), 19%.
The result for `O=C1c2cccc3cccc(c23)C(=O)N1CCNCCN1C(=O)c2cccc3cccc(c23)C1=O` reads 14%; that for `Cc1ccc([N+](=O)[O-])c2c(NCCC[N+](C)(C)[O-])c3ccccc3nc12`, 47%.
Consider `COC(=O)C(Cc1c[nH]c2ccccc12)N1CN(C)c2ccccc2C1=O` (configuration not stated), for which the growth inhibition was 3%.
